Here are results for 5 molecules from PubChem BioAssay.

The structures appear in SMILES notation. The source made the active and inactive calls.

A short description of test [1]: small molecules captured by biotinylated probe aFSTL3 – biochemical, small-molecule microarray, fluorescence 635/667, stem cell growth factor project, primary screen (AID 1064).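 Further: measures binding of the biotinylated anti-FSTL3 antibody to printed compounds.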 Particulars: higher = more signal.
Test [2] is described as follows: binders from COS7 lysate, DM2A8 probe, primary screen, torsin A project, cell lysate, small-molecule microarray, fluorescence 635/667 (AID 1065). To be noted: higher = more signal, COS7 lysate expressing mutant human TOR1A.
Test [3] is described as follows: small molecules captured by biotinylated probe aFGF2 – biochemical, small-molecule microarray, fluorescence 635/667, stem cell growth factor project, primary screen (AID 1067).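 Further: measures binding of biotinylated aFGF2 protein to printed compounds on slides; z-score merges feature fluorescence and signal-to-noise across triplicate slides.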 To be noted: higher = more signal.
Test [4] can be described thus: small molecules captured by biotinylated probe aFGF10 – biochemical, small-molecule microarray, fluorescence 635/667, stem cell growth factor project, primary screen (AID 1071).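 Further: score merges 667 nm spot intensity and signal to noise from triplicate slides.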 Particulars: higher = more signal.
Test [5] concerns the target Neurogenic locus notch homolog protein 2 (Homo sapiens) (UniProt Q04721). Kind of test: small molecules binding Notch2 protein – biochemical, small-molecule microarray, 635 nm fluorescence, stem cell growth factors, primary screen (AID 1073). To be noted: higher = more signal.
The target in test [6] is Pro-neuregulin-1, membrane-bound isoform (Homo sapiens) (UniProt Q02297). Briefly: small molecules binding neuregulin-1 protein – biochemical, small-molecule microarray, fluorescence 635/667, psychiatric disease protein project, primary screen (AID 1075).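 Further: score combines 667 nm spot fluorescence with signal to noise.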 Particulars: NRG1 binding, 635 nm fluorescence, higher = more signal.
Chain of Pro-neuregulin-1, membrane-bound isoform (Homo sapiens) (Q02297 whole entry, looked up, the tested form may be a part, canonical isoform): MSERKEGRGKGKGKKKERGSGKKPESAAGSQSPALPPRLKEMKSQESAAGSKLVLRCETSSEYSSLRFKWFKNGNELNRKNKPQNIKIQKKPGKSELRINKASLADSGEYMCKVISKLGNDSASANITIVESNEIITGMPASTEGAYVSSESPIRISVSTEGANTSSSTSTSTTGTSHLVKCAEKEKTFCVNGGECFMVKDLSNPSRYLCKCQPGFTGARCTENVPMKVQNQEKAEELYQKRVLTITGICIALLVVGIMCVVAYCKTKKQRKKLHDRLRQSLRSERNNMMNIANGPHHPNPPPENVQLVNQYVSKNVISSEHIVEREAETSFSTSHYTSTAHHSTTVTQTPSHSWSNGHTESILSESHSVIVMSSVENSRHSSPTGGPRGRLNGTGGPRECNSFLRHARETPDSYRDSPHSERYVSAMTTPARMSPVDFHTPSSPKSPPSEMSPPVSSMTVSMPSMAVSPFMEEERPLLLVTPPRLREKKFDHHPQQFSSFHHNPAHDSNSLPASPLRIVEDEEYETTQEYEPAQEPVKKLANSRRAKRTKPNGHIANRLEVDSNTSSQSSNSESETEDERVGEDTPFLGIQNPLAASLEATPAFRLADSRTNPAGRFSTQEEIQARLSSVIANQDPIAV
Test [7] deals with Neuregulin-1 EGF-like domain. Briefly: small molecules binding NRG1 EGF domain – biochemical, small-molecule microarray, 635 nm fluorescence, primary screen (AID 1081).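 Further: binding of the protein to compounds printed on small-molecule microarray slides.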 To be noted: higher = more signal.
Test [8] is described as follows: FRG1 expression reporter modulators in myotubes – cell-based, C2C12 myotubes, firefly/Renilla luciferase, luminescence, FRG1 inhibition for FSHD, primary screen (AID 1084). Particulars: FRG1 promoter luciferase, higher = more signal, called active from +8 up or from −8 down.
Test [9] can be described thus: small molecules captured by biotinylated probe aFST – biochemical, small-molecule microarray, fluorescence 635/667, stem cell growth factor project, primary screen (AID 1086).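 Further: score merges 667 nm fluorescence with signal-to-noise of each printed compound spot.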 To be noted: higher = more signal.
Test [10] is described as follows: binders of probe aHhip on microarray, primary screen, stem cell growth factor project, biochemical, small-molecule microarray, fluorescence 635/667 (AID 1087).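 Further: score merges spot fluorescence at 667nm with spot signal to noise ratio.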 Particulars: higher = more signal.
Test [11] concerns PRMT1 (protein arginine N-methyltransferase 1). Briefly: small molecules binding arginine methyltransferase PRMT1 – biochemical, small-molecule microarray, 635 nm fluorescence, primary screen (AID 1088).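 Further: binding of Prmt1 protein to compounds spotted on small-molecule microarray slides.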 To be noted: higher = more signal.
Test [12] can be described thus: growth effects on S. cerevisiae YJM789 – YJM789 clinical isolate, OD600, 24 h, basal, primary screen (AID 1089).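 Further: growth of clinical yeast isolate S. cerevisiae YJM 789 seeded 1000 cells per well; test concentration not given here.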 Particulars: higher = more signal, called active from +8 up or from −8 down.
A short description of test [13]: S. pombe growth modifiers, basal conditions – strain 972, OD600, 24 h, no modulator, primary screen (AID 1090).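 Further: basal condition with compound alone and no growth modifier present; test concentration not given here.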 Particulars: S. pombe 972 growth, higher = more signal, called active from +8 up or from −8 down.
Test [14] is described as follows: budding yeast growth modifiers under rapamycin – strain BY4716, OD600, 96 h, primary screen (AID 1091). Further: test concentration not given here. Particulars: S. cerevisiae BY4716 + rapamycin, higher = more signal, called active from +8 up or from −8 down.
The target of test [15] is Torsin-1A-interacting protein 2 (Homo sapiens) (UniProt Q8NFQ8). Briefly: small molecules binding lysate-expressed LULL1 – cell lysate, human LULL1 lysate, 635/667 nm fluorescence, primary screen (AID 1092).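 Further: score merges per-feature 667 nm fluorescence with signal-to-noise.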 To be noted: small-molecule microarray, hLULL1 lysate binding, 635 nm fluorescence; higher = more signal.
Chain of Torsin-1A-interacting protein 2 (Homo sapiens) (Q8NFQ8 whole entry, looked up): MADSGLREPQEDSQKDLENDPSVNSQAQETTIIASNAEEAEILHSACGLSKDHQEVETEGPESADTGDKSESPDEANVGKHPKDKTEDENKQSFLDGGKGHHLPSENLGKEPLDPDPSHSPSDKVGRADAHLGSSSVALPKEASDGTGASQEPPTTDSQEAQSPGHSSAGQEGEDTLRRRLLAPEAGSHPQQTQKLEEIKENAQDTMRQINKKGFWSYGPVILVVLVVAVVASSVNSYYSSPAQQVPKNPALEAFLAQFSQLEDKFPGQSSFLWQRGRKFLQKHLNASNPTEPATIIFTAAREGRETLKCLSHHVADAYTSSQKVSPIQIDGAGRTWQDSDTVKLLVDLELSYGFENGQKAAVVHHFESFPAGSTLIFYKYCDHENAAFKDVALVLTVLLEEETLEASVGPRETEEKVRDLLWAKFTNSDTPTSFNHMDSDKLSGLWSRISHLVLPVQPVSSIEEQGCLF
Test [16] is described as follows: optical density change of DRC41 E. coli – strain DRC41, OD650, 24 h, E. coli filamentation project, primary screen (AID 1093).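 Further: MC1000 strain lacking acrAB efflux and sulA so SOS filamentation is blocked; test concentration not given here.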 To be noted: E. coli DRC41 growth, higher = more signal, called active from +8 up or from −8 down.
Test [17] in a line: probe aLefty2 binding to arrayed compounds – biochemical, biotinylated probe, 635/667 nm fluorescence, primary screen (AID 1094).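 Further: score merges spot fluorescence near 667 nm with spot signal-to-noise ratio.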 Particulars: small-molecule microarray, higher = more signal.
The subject of test [18] is Noggin (protein binding on small-molecule microarray). Briefly: small molecules binding Noggin protein – biochemical, 635/667 nm fluorescence, primary screen (AID 1095).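 Further: score merges 667 nm feature fluorescence with signal to noise over triplicate slides.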 To be noted: 635 nm fluorescence, higher = more signal.
The target of test [19] is Neurogenic locus notch homolog protein 3 (Homo sapiens) (UniProt Q9UM47). Kind of test: small molecules binding NOTCH3 protein – biochemical, 635/667 nm fluorescence, primary screen (AID 1096). Particulars: small-molecule microarray, 635 nm fluorescence, higher = more signal.
Test [20] can be described thus: probe aEGFR binding to arrayed compounds – biochemical, biotinylated probe, 635/667 nm fluorescence, primary screen (AID 1097).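 Further: probe is a biotinylated anti-EGFR antibody binding compounds printed on slides; score combines fluorescence near 667 nm and signal to noise of each spot.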 Particulars: small-molecule microarray, higher = more signal.

Chain of Neurogenic locus notch homolog protein 2 (Homo sapiens) (Q04721 whole entry, looked up, canonical isoform): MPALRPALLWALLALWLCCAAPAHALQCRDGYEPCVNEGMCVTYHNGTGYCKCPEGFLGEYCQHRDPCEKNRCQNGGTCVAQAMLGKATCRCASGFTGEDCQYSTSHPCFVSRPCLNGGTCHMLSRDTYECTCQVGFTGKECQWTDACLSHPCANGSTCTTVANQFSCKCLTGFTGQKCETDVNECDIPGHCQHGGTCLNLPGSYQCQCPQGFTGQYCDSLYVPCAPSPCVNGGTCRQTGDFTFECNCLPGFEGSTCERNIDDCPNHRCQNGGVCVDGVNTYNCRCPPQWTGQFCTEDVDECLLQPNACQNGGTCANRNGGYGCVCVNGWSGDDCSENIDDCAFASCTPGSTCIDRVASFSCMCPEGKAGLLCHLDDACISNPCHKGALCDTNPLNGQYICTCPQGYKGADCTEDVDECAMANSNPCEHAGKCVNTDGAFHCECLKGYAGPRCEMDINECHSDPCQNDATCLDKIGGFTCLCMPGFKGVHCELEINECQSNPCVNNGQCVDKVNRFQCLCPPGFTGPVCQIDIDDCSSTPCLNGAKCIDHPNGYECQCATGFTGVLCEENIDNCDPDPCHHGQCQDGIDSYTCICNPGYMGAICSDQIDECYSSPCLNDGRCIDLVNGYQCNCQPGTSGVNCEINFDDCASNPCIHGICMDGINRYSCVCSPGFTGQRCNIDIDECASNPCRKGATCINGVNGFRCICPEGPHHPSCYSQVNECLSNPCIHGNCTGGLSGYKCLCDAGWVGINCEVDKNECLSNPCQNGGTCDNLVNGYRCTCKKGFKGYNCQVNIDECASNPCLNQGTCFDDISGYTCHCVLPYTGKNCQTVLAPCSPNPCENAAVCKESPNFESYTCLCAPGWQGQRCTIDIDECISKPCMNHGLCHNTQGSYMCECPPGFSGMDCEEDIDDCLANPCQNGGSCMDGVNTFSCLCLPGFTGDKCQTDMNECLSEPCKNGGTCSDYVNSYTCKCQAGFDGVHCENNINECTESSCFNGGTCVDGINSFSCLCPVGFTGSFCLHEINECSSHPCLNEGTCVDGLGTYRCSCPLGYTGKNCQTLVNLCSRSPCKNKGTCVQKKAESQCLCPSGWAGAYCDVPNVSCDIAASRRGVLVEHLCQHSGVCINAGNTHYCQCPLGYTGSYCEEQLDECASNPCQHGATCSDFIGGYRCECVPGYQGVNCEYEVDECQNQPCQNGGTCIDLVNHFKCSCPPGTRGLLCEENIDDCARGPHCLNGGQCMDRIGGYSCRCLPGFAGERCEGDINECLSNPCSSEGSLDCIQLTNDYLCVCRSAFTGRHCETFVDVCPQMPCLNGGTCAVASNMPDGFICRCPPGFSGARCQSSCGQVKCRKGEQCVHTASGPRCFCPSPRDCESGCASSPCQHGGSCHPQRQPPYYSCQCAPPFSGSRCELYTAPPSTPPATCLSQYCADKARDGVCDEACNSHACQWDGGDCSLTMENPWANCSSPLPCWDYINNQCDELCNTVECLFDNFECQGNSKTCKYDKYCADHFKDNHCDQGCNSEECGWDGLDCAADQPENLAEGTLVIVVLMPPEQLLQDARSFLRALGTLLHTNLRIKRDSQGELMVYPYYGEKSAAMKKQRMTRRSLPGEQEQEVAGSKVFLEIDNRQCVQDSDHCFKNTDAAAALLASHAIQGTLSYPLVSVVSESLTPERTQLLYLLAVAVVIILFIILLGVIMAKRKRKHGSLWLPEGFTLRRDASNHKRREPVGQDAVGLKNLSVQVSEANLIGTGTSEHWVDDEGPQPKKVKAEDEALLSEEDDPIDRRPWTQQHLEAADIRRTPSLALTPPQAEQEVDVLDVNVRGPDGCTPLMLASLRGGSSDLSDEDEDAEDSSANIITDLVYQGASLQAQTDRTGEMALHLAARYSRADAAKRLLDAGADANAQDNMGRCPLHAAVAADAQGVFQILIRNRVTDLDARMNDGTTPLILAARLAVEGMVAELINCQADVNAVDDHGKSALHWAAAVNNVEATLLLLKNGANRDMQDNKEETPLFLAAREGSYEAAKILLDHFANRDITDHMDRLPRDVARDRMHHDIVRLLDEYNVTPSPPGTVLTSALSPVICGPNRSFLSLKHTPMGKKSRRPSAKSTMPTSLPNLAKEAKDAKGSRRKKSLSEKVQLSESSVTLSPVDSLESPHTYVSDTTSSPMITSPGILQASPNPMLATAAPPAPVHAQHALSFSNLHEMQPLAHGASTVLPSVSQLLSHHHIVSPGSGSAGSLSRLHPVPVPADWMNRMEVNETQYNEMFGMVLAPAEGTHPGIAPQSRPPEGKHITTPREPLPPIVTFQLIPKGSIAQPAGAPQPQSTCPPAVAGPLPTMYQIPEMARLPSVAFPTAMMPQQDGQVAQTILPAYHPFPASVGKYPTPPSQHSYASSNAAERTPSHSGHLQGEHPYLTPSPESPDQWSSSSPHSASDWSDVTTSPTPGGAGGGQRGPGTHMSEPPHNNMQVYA

As for `COC(=O)[C@@]1(Cc2ccc(OC)cc2)[C@H]2c3cc(C(=O)N4CCCC4)n(Cc4ccc(Cl)c(C(F)(F)F)c4)c3C[C@H]2CN1C(=O)c1ccccc1`, the composite z-score in [1] amounted to 0.608; in test [2], 0.673; in [3], 0.243; in test [4], 0.437; in [5], 1.64; in test [6] it was 2. Also, the composite z-score amounted to 0.605 in test [7]; 1.53 in test [9]; 0.132 in test [10]; 1 in test [11]; 3.59 in test [15]; 0.711 in test [17]. Further, the composite z-score in test [18] was -0.109; in [19], 1.03; in [20], 0.0788. Further, the z-score in test [8] is -2.87 (inactive); in test [12] it was -1.21 (inactive); in test [13], 1.37 (inactive); in test [14] it was 0.509 (inactive); in test [16], -0.304 (inactive).
`COCCOC(=O)N1C(=O)[C@@]2(c3cc(C#Cc4ccc(OC)cc4)ccc31)[C@H](c1ccc(OCCO)cc1)N1[C@H](c3ccccc3)[C@H](c3ccccc3)OC(=O)[C@H]1[C@@H]2C(=O)NC[C@H](O)c1ccccc1`: the composite z-score in [1] stood at 1.48; in [2], 0.628; in test [3], 0.005; in test [4], 0.703; in test [5] it was 1.15; in test [6], 0.455. Besides, the composite z-score was 1.2 in [7]; 0.919 in test [9]; 0.28 in test [10]; 1.5 in test [11]; 2.31 in test [15]; 0.3 in test [17]. Further, the composite z-score in [18] stood at 0.729; in test [19], 1.1; in [20], 0.259. For the same molecule, the z-score in test [8] is 0.848 (inactive); in test [12], 3.3 (inactive); in test [13] it was 2.29 (inactive); in test [14], 7.99 (inactive); in test [16], 0.0136 (inactive).
Turning to `COC(=O)[C@@]1(Cc2ccccc2)[C@H]2c3cc(C(=O)N(C)C)n(Cc4ccc(C(F)(F)F)nc4)c3C[C@H]2CN1C(=O)c1ccccc1`, the composite z-score in [1] turned out to be 0.261; in [2], 0.0724; in [3], 0.233; in [4], 0.699; in test [5], 1.67; in test [6], 1.9. For the same molecule, the composite z-score in test [7] is 1.48; in test [9] it was 1.74; in test [10] it was -0.126; in test [11], 0.644; in test [15], 3.69; in test [17], 0.348. In addition, the composite z-score in test [18] is -0.498; in [19] it was 1.03; in test [20], 0.228. Moreover, the z-score was 0.0597 (inactive) in test [8]; 1.06 (inactive) in [12]; 1.28 (inactive) in test [13]; 1.67 (inactive) in test [14]; -0.755 (inactive) in test [16].
In the case of `CC(C)C(CO)N1C(=O)[C@@H]2C3C(=O)OCCC/C=C\[C@H]3OC23C=CCN(Cc2ccccc2)C(=O)[C@@H]13` (stereo not given in full), the composite z-score was 0.598 in test [1]; -0.217 in [2]; -0.0744 in test [3]; 0.648 in [4]; -0.376 in test [5]; 1.43 in test [6]. Moreover, the composite z-score in [7] is 1.58; in test [9] it was -0.406; in test [10] it was -0.134; in test [11], -0.928; in test [15], 1.18; in [17], -0.0598. Moreover, the figures for the composite z-score in test [18], in [19] and in [20] were -0.989, -0.0928 and -0.148, respectively. Moreover, the z-score in test [8] is 0.597 (inactive); in [12], -0.43 (inactive); in [13] it was -0.912 (inactive); in test [14], -0.542 (inactive); in test [16], 1.3 (inactive).
Regarding `C=CCC(OC(C)=O)[C@@H]1[C@@H](N(Cc2cccc3ccccc23)C(=O)c2ccc(-c3ccccc3)cc2)c2cc(OCCCO)ccc2N1C(=O)Cc1ccc2ccccc2c1` (stereo not given in full), the composite z-score in test [1] was -0.141; in [2] it was 0.14; in [3], -0.0171; in [4], -0.272; in test [5], 0.07; in test [6], 0.022. Besides, the composite z-score in [7] was -0.374; in test [9], 0.481; in test [10], -0.134; in test [11], 0.157; in test [15], 0.893; in test [17], -0.145. The composite z-score in test [18] was -0.109; in test [19], 0.397; in test [20], -0.112. The z-score was -0.94 (inactive) in test [8]; -0.616 (inactive) in test [12]; 0.072 (inactive) in [13]; -0.26 (inactive) in test [14]; -0.741 (inactive) in test [16].
